This is part of a sample that, as a whole, favours compounds with a hit. Of some 83,000 tested, about 20% had one in any assay.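 Plates (96-well) were seeded with cells, treated with compound at one concentration, and incubated for 48 hours before percent growth was determined.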 Values without a mark were called inactive. Calls of active or inactive are those of the source. How the source made its calls: active means growth percent below 10; inactive means the rest.

Some test systems named below: SR leukemia; RPMI-8226 leukemia; OVCAR-8 ovarian; OVCAR-5 ovarian; OVCAR-4 ovarian; SK-OV-3 ovarian; IGROV1 ovarian; OVCAR-3 ovarian; HS 578T breast; NCI/ADR-RES ovarian.
Holding throughout (assay): NCI-60 one-dose screen, 48 h (100 = growth as untreated, 0 = no growth, -100 = all killed)
What all share (conditions): 10 µM

Regarding `O=S(=O)(O)c1ccc(O)c2ccccc12`, the growth was 84.6% in the experiment on SR leukemia; 94.5% in the experiment with RPMI-8226 leukemia; 113% with OVCAR-8 ovarian; 98.7% in the experiment on OVCAR-5 ovarian; 98.3% in the experiment with OVCAR-4 ovarian; 94.1% with SK-OV-3 ovarian. Moreover, the growth in the experiment with IGROV1 ovarian was 86.1%; in the experiment with OVCAR-3 ovarian, 108%; in the experiment with HS 578T breast, 102%.
In the case of `COc1cccc(/C=N/NC(=S)NC2CC3CCC2C3)c1O` (stereo not drawn), the growth in the experiment with SR leukemia was 3.68% (active); in the experiment on RPMI-8226 leukemia, 46.8%; with OVCAR-8 ovarian it was 40.5%; in the experiment on OVCAR-5 ovarian, 85.1%; in the experiment with OVCAR-4 ovarian, 19.2%; in the experiment on SK-OV-3 ovarian, 46.2%. Also, the growth with IGROV1 ovarian is 67%; in the experiment with OVCAR-3 ovarian it was 6.8% (active); in the experiment with HS 578T breast it was 25.8%.
For `CCOc1ccc(/C=C/C(=O)c2ccccc2)cc1`, the growth in the experiment on SR leukemia is 40.6%; with RPMI-8226 leukemia it was 9.27% (active); in the experiment with OVCAR-8 ovarian, 95.6%; with OVCAR-5 ovarian, 106%; in the experiment on OVCAR-4 ovarian, 102%; in the experiment on SK-OV-3 ovarian, 103%. Also, the growth with IGROV1 ovarian is 74.8%; in the experiment with OVCAR-3 ovarian, 93.7%; in the experiment with HS 578T breast, 120%.
In the case of `CN(C)/N=C/c1ccccc1O`, the growth with SR leukemia was 97.9%; in the experiment on RPMI-8226 leukemia, 113%; in the experiment with OVCAR-8 ovarian it was 91.3%; in the experiment on OVCAR-5 ovarian, 89.9%; in the experiment on OVCAR-4 ovarian it was 100%; with SK-OV-3 ovarian it was 105%. Besides, the growth was 102% in the experiment with IGROV1 ovarian and 110% in the experiment with OVCAR-3 ovarian.
Turning to `COCCOC(=O)c1ccc(C(C)C)cc1`, the growth in the experiment on SR leukemia was 95.7%; in the experiment with RPMI-8226 leukemia it was 108%; with OVCAR-8 ovarian, 103%; in the experiment on OVCAR-5 ovarian, 104%; in the experiment with OVCAR-4 ovarian it was 104%; with SK-OV-3 ovarian, 82.1%. Further, the growth in the experiment with IGROV1 ovarian is 104%; in the experiment on OVCAR-3 ovarian, 99.5%; in the experiment with HS 578T breast it was 117%.
For `CCOC(=O)Nc1cc2c(c(N)n1)N=C(c1ccccc1)CO2`, the growth in the experiment with SR leukemia was 6.89% (active); in the experiment with RPMI-8226 leukemia, 29.3%; in the experiment with OVCAR-8 ovarian, 14.5%; in the experiment with OVCAR-5 ovarian, 57.4%; with OVCAR-4 ovarian it was 49.4%; in the experiment on SK-OV-3 ovarian it was 22.8%. The growth was 25.2% in the experiment with IGROV1 ovarian, -28.2% (active) in the experiment on OVCAR-3 ovarian, 50.1% in the experiment with HS 578T breast and 13.4% in the experiment on NCI/ADR-RES ovarian.
For `CC(=O)NCc1cc(C)c(C)cc1C`, the growth with SR leukemia is 97.6%; in the experiment with RPMI-8226 leukemia it was 88.1%; with OVCAR-8 ovarian, 104%; in the experiment on OVCAR-5 ovarian, 95.5%; with OVCAR-4 ovarian it was 106%; in the experiment on SK-OV-3 ovarian, 97.6%. Moreover, the growth was 104% in the experiment with IGROV1 ovarian, 101% in the experiment with OVCAR-3 ovarian and 108% in the experiment with HS 578T breast.
As to `O=c1[nH]cc(Cl)cc1O`, the growth in the experiment with SR leukemia is 76.2%; in the experiment with RPMI-8226 leukemia, 69.9%; with OVCAR-8 ovarian, 91%; in the experiment on OVCAR-5 ovarian, 106%; with OVCAR-4 ovarian it was 101%; in the experiment with SK-OV-3 ovarian, 101%. For the same compound, the figures for the growth in the experiment on IGROV1 ovarian, in the experiment on OVCAR-3 ovarian and in the experiment on HS 578T breast were 91%, 88.3% and 91%, respectively.
For `CN(C)c1ccc(S(=O)(=O)O)cc1`, the growth in the experiment on SR leukemia is 92.9%; with RPMI-8226 leukemia it was 95.6%; with OVCAR-8 ovarian it was 101%; with OVCAR-5 ovarian it was 93%; with OVCAR-4 ovarian it was 106%; in the experiment with SK-OV-3 ovarian it was 89%. The growth in the experiment with IGROV1 ovarian was 118%; in the experiment on OVCAR-3 ovarian, 109%; with HS 578T breast, 114%; in the experiment on NCI/ADR-RES ovarian, 104%.
Consider `CCOC(=O)C1OC1c1ccccc1` (stereo not drawn), for which the growth is 98.7% with SR leukemia; 113% in the experiment on RPMI-8226 leukemia; 106% with OVCAR-8 ovarian; 102% in the experiment on OVCAR-5 ovarian; 101% in the experiment on OVCAR-4 ovarian; 99% in the experiment with SK-OV-3 ovarian. In addition, the growth is 108% with IGROV1 ovarian, 101% with OVCAR-3 ovarian and 115% with HS 578T breast.
In the case of `C/C(=C\c1ccc([N+](=O)[O-])cc1)C(=O)O`, the growth in the experiment with SR leukemia was 96.3%; in the experiment on RPMI-8226 leukemia it was 95.8%; in the experiment with OVCAR-8 ovarian it was 99.2%; in the experiment with OVCAR-5 ovarian, 104%; with OVCAR-4 ovarian, 99.2%; in the experiment with SK-OV-3 ovarian, 104%. The growth was 110% in the experiment with IGROV1 ovarian, 110% in the experiment with OVCAR-3 ovarian, 101% with HS 578T breast and 109% in the experiment with NCI/ADR-RES ovarian.
On to `O=[N+]([O-])c1ccc(N=Nc2ccc(O)c3ccccc23)cc1`, for which the growth is 19.4% in the experiment with SR leukemia; 28.5% in the experiment with RPMI-8226 leukemia; 10.6% in the experiment with OVCAR-8 ovarian; 124% in the experiment with OVCAR-5 ovarian; 40.1% in the experiment with OVCAR-4 ovarian; 92% in the experiment on SK-OV-3 ovarian. For the same compound, the growth was 38.1% in the experiment on IGROV1 ovarian, -0.85% (active) in the experiment with OVCAR-3 ovarian, 1.22% (active) with HS 578T breast and 28.1% with NCI/ADR-RES ovarian.
On to `NNc1ccccc1C(=O)O`, for which the growth in the experiment with SR leukemia was 112%; with RPMI-8226 leukemia it was 112%; with OVCAR-8 ovarian it was 110%; in the experiment with OVCAR-5 ovarian it was 88.9%; in the experiment with OVCAR-4 ovarian, 111%; in the experiment on SK-OV-3 ovarian it was 115%. In addition, the growth was 118% with IGROV1 ovarian, 119% in the experiment on OVCAR-3 ovarian, 108% in the experiment with HS 578T breast and 107% in the experiment on NCI/ADR-RES ovarian.
For the compound `CCCNc1ccc(C2=NCCCN2)cc1`, the growth in the experiment with SR leukemia was 96.9%; with RPMI-8226 leukemia, 98.2%; with OVCAR-8 ovarian it was 95.4%; in the experiment with OVCAR-5 ovarian, 101%; in the experiment on OVCAR-4 ovarian, 100%; with SK-OV-3 ovarian it was 107%. Further, the growth in the experiment on IGROV1 ovarian is 86%; with OVCAR-3 ovarian, 99.2%; in the experiment on HS 578T breast, 103%.
`O=[N+]([O-])c1cccc(N=Nc2ccc(O)cc2O)c1`: the growth in the experiment with SR leukemia was 43.1%; with RPMI-8226 leukemia it was 29.6%; in the experiment with OVCAR-8 ovarian, 74.3%; with OVCAR-5 ovarian it was 143%; in the experiment with OVCAR-4 ovarian it was 62.3%; in the experiment with SK-OV-3 ovarian, 101%. Besides, the growth was 83.6% with IGROV1 ovarian, 62.4% in the experiment with OVCAR-3 ovarian, 72.7% with HS 578T breast and 88.8% in the experiment with NCI/ADR-RES ovarian.
Take `N#CCc1ccc([N+](=O)[O-])cc1`: the growth with SR leukemia was 105%; with RPMI-8226 leukemia, 109%; in the experiment with OVCAR-8 ovarian, 89.5%; in the experiment with OVCAR-5 ovarian it was 119%; with OVCAR-4 ovarian, 111%; in the experiment on SK-OV-3 ovarian, 101%. In addition, the growth in the experiment on IGROV1 ovarian was 135%; in the experiment with OVCAR-3 ovarian it was 117%; in the experiment on HS 578T breast, 98%.
Consider `CCCCC(=O)c1ccc(OC)cc1`, for which the growth with SR leukemia is 92.2%; in the experiment on RPMI-8226 leukemia, 99.8%; with OVCAR-8 ovarian it was 97%; with OVCAR-5 ovarian, 90.5%; with OVCAR-4 ovarian it was 116%; with SK-OV-3 ovarian, 111%. Besides, the growth was 101% with IGROV1 ovarian, 114% in the experiment with OVCAR-3 ovarian and 95.2% in the experiment with HS 578T breast.

(Values after PubChem BioAssay (NCI).)
